Assay outcomes as filed in PubChem BioAssay.
Compounds with a hit are over-represented: about 3.5% of the library has one in this group of screens.
MITF primary = inhibitors of human MITF; inhibition, % at 2.6 µM; AlphaScreen MITF homodimerization, bead proximity signal; 0.91% of 650,000 active; in the data active = inhibition above about 50%;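 also: 0% = vehicle wells with protein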
FBW7 act = activators of human E3 ligase FBW7; AID 1259310; 0.13% of 650,000 active; AlphaScreen FBW7–phospho-cyclin E peptide binding, activator screen; normalized activity (activation), % at 26.1 µM; Q969H0; in the data active = normalized activity above about 1.9%;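 also: purified mutant Fbw7 with reduced substrate affinity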
Target sequence (Q969H0 whole entry, looked up): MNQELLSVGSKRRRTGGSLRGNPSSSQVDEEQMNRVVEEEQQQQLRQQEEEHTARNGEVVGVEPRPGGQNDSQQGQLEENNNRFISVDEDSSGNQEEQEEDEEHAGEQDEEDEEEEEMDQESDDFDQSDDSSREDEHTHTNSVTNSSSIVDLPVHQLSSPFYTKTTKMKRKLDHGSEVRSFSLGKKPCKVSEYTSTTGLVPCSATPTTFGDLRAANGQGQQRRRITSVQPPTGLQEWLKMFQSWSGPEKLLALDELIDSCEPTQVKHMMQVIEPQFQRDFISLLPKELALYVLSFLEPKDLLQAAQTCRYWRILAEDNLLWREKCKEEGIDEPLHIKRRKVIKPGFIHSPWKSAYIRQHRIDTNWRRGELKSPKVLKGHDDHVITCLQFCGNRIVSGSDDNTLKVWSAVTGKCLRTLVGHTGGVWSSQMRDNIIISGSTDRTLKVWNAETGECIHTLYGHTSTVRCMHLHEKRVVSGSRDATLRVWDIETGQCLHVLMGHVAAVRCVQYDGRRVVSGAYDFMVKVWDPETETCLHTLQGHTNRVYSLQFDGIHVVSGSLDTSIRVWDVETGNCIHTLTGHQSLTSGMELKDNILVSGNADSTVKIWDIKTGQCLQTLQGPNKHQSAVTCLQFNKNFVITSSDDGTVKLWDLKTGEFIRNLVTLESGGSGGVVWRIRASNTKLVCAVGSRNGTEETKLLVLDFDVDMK
TEAD-YAP inh = TEAD-YAP interaction inhibition; HEK-TIYL cells, TEAD-Gal4/YAP UAS-luciferase luminescence; inhibition, % at 9.12 µM; 1.4% of 640,000 active; in the data active = inhibition above about 32%;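 also: 0% = median of test compound wells and 100% = reference inhibitor wells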
GPR151 ag = activators of human GPR151 | AID 1508602 | 1% of 650,000 active | Q8TDV0 | activation, % at 11.2 µM | PathHunter beta-arrestin GPR151 cells, luminescence; in the data active = activation above about 4.9%;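 also: 0% = median of compound wells and 100% = cells with positive control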
The depositor's hits bear a star; ! = a repeat was not active.

For O=[N+]([O-])c1ccc(Sc2nnc(Cc3ccccc3)o2)nc1 the results were MITF primary -2, FBW7 act 0, TEAD-YAP inh 57* and GPR151 ag 1.
CCCC1=NN2C(=N)/C(=C/c3ccc(N(C)C)cc3)C(=O)N=C2S1 was read as MITF primary 7, FBW7 act 0, TEAD-YAP inh 2 and GPR151 ag 1.
O=C(Nc1cccc(N=Cc2cc([N+](=O)[O-])cc([N+](=O)[O-])c2O)c1)c1ccco1 was read as MITF primary 13, FBW7 act 0, TEAD-YAP inh -2 and GPR151 ag 0.
`CCc1c(C)sc(NC(=O)C2CC2c2ccccc2)c1C(N)=O` (stereo not drawn) gave MITF primary 9, FBW7 act 0, TEAD-YAP inh 33* and GPR151 ag 4.
For O=C1c2cccc3c(Cl)ccc(c23)C(=O)N1c1ccc(Cl)cc1 the results were MITF primary 7, FBW7 act 0, TEAD-YAP inh 4 and GPR151 ag -1.
COC(=O)c1sccc1NC(=O)Cn1c(-c2nonc2N)nc2ccccc21 was read as MITF primary -8, FBW7 act 0, TEAD-YAP inh 50* and GPR151 ag 1.
Screening CCC(C)NC(=O)C1CCCN(Cc2nc(-c3cccc(Cl)c3)oc2C)C1 (stereo not drawn) returned MITF primary -5, FBW7 act 0, TEAD-YAP inh -7 and GPR151 ag 1.
`CCC1CCCCN1CCCNC(=O)C1c2ccccc2C(=O)N(C)C1c1cccs1` (stereo not drawn) gave MITF primary 7, FBW7 act 1, TEAD-YAP inh 8 and GPR151 ag 0.
Screening CCCCC(=O)NC(c1ccc(OC)c(OC)c1)c1cc([N+](=O)[O-])c2cccnc2c1O (stereo not drawn) returned MITF primary 51*, FBW7 act 0, TEAD-YAP inh -8 and GPR151 ag 2.
`Cc1cccc(NC(c2ccc(Cl)cc2)c2ccc3cccnc3c2O)n1` (stereo not drawn) gave MITF primary -2, FBW7 act 0, TEAD-YAP inh 90* and GPR151 ag -1.
Screening Cc1ccc(NC(=O)c2cc([N+](=O)[O-])cc(Cl)c2O)c(C)c1 returned MITF primary 6, FBW7 act 0, TEAD-YAP inh 53* and GPR151 ag -9.
For O=C(N/N=C/c1cccc(O)c1O)c1ccccn1 the results were MITF primary 81*, FBW7 act -1, TEAD-YAP inh -10 and GPR151 ag -8.
`CNc1ccccc1C(=O)OCC(=O)Nc1ccc(C#N)cc1` gave MITF primary -8, FBW7 act 0, TEAD-YAP inh -11 and GPR151 ag -1.
Screening CCCCNCCOCCOc1c(C)cccc1Cl returned MITF primary 46, FBW7 act 0, TEAD-YAP inh 11 and GPR151 ag 4.
For Cc1ccc(Nc2ccc(C(=O)O)cc2[N+](=O)[O-])c(C)c1 the results were MITF primary 12, FBW7 act 0, TEAD-YAP inh 6 and GPR151 ag -2.
O=C(N/N=C/c1ccc(O)c(O)c1O)c1ccccc1-n1cccc1 was read as MITF primary 56*, FBW7 act -1, TEAD-YAP inh 9 and GPR151 ag -1.
Screening NC(=O)c1ccccc1OCC(=O)Nc1cccc(C(F)(F)F)c1 returned MITF primary -1, FBW7 act 0, TEAD-YAP inh -70 and GPR151 ag 0.
Cc1ccc(-c2cccc3cnc(Nc4cccc(C(=O)N5CCOCC5)c4)nc23)cn1 was read as MITF primary 40, FBW7 act 1, TEAD-YAP inh 32* and GPR151 ag -1.
`COc1ccc(C2CNC(=O)C2)cc1OC1CCCC1` (stereo not drawn) gave MITF primary 4, FBW7 act 0, TEAD-YAP inh 33*! and GPR151 ag -1.
Screening O=C(CSc1ncccc1-c1nc2ccccc2[nH]1)NCc1ccco1 returned MITF primary -10, FBW7 act 0, TEAD-YAP inh 10 and GPR151 ag 0.
Screening COc1ccc2cc(-c3csc(N)n3)ccc2c1 returned MITF primary 10, FBW7 act 0, TEAD-YAP inh 32* and GPR151 ag -5.
`COc1ccc(OC)c(NC(=O)CSc2ccc3nnc(-c4cccc(F)c4)n3n2)c1` gave MITF primary 4, FBW7 act 0, TEAD-YAP inh 2 and GPR151 ag 0.
For Oc1ccc(/C=C/c2ccc3ccccc3n2)cc1 the results were MITF primary -6, FBW7 act 1, TEAD-YAP inh 85* and GPR151 ag -10.
